# Reference: the supplement of paper PMC12632987
# T1: USP38, Q8NB14
# T1 chain: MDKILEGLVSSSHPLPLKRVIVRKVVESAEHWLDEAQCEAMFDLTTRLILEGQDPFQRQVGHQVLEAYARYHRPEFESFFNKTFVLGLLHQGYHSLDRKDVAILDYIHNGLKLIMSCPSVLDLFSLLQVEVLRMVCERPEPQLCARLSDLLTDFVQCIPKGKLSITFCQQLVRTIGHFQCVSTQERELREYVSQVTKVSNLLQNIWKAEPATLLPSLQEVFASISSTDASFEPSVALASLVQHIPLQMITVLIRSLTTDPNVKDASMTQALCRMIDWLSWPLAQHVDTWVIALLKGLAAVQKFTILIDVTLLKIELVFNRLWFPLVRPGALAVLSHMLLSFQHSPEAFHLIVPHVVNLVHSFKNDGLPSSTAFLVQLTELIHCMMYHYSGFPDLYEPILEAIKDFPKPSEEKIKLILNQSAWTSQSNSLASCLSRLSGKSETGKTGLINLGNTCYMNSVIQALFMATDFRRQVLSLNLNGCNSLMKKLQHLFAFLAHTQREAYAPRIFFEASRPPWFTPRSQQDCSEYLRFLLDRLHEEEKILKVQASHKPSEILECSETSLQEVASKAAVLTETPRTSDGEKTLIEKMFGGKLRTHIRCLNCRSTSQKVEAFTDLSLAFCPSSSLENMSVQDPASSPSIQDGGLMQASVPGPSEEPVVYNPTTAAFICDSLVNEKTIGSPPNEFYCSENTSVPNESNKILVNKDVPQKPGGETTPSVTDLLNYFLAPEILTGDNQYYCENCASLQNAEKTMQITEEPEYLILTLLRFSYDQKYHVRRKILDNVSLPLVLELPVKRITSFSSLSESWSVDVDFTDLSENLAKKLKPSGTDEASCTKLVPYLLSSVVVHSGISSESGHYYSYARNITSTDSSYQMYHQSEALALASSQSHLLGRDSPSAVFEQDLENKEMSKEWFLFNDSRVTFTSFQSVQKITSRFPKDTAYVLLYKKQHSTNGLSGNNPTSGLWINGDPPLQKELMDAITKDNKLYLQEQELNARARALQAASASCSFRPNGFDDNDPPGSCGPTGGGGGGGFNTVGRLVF
# B1: usp_38_diff_out_24_27_502 (protein)
# chain: EEEKKKKLEEIKKLLEEILALLKASQTGDIATRIKASSEIDELFEKIEKILKELGNEEGLELLTELKTQAYAVLSRSPDWQEHLAKAKELAEKIIKLAKK
# B2: usp_38_diff_out_24_27_500 (protein)
# chain: EKEKEEKIKKVKELFEEIEKLVKESRTADIAGRIRISSEVDELFEEIRKIAKELGNEEALKLIDKAKAQAFAIISGDENWEEHLKELKKLFEEILKEFEK
# B3: usp_38_diff_out_22_164_481 (protein)
# chain: KEEEIKEKLKKEIEEKIKETKKELDKLFAKAKADPEKKEEYIKEARMLLIKTQKELLELIEKTVKENNLSEETKEELRSFLTVQMLKLLNYLDEKEEELK
# B4: usp_38_diff_out_24_27_497 (protein)
# chain: EEEKKEKLEKLIKKFEEILKLAKEAVGADLATRIRLSREIDELLEEARKLAEELGIEEVKKIVTEVAVKASIVLSGSEEMEEAIEEIEKLIEEAKKLLEE
# B5: usp_38_diff_out_2_113_467 (protein)
# chain: DPEERREEAELYRDIILEGADKLLRLAERGMLTPDRTRVMLGGIVHAAREAMELDPSTRPTIEEVIEKLERVRKLVEGKNPEIAKEVERAIEELKEILKE
# B6: usp_38_diff_out_2_113_461 (protein)
# chain: SEEERKERAEDLKEIITEGSDYLLEKAKKGTLSGDTMIVMIGGIVHAAKEAFALDPSVKPTIEEAIKKLEEIKELYKDRNPEVAKAIEDAIKELKALLAK
# B7: usp_38_diff_out_2_113_464 (protein)
# chain: DPEERQRLALLLRDTVVSGADYLLEKAKKGTLSSDTIITMIGGITHAARELAALDPSAKPALEEVAKKLKEIAEIYKDKDEEVKKAVEEAIKEIEALIKA
# B8: usp_38_diff_out_2_113_465 (protein)
# chain: EEEERARLTQLYVDTILEGSDQLLRRAKRGTLSSTTMITMIGGIVEAAREAFRLDPSVKPVLEEVAKKLAEIAEIYADKDAETAAAVKAAIAEINALIEA
# B9: usp_38_diff_out_24_27_503 (protein)
# chain: EEERKEKIERLKKLLEEILKLLEESRTGDISVRIRASSEIDELAEEIRKILEELGNEEGLELLTEFETQVYAVLSRSPNWEEHFEKAKELAEKILELAKK
# B10: usp_38_diff_out_24_27_505 (protein)
# chain: SEELEKALEKALKLLEDIAEDLKEAQKKGPTALFVVKRKHVDEIDKLREELEKLGPELAREVTTILLAFLNRSAADPEKREEYLKEAKEKIKEAFEKHKK
# B11: usp_38_diff_out_2_113_460 (protein)
# chain: DEEERKELAELYKKTILEGAEKLLKRTKKGTLSTATQIAMLGGIVHAAKEAAKLDPSVKPVLEEVIKKLKEIAELVKDKNPELYAATQKAIEEIEKILKE
# B12: usp_38_diff_out_22_164_478 (protein)
# chain: SEEEILKKVKEELEKLAEETKKELDKLFEEAKANPEKKEEYIQEAQMLIIKTQKEMNDYIEETVKKYNLSEETKEELKSHRTVLNLKVLNYLDEKIEELK
# B13: usp_38_diff_out_22_74_484 (protein)
# chain: SAEEEETEKLRKEIEERKAETLARLEELRAAARAALAAGDERAARRLLAELDDLVTDTVIWLNKVALAHGAIHDYALETALEIRERATAIVAELEAALAA
# B14: usp_38_diff_out_20_123_458 (protein)
# chain: SSEALERAERLLRQAEQLLENAEQILKFVKAGALSEETVEEHIKFIETHIKYLEEELERLEEEHPELEELLERIREILERTRKVLEEIKKALEKRRKEKE
# B15: usp_38_diff_out_2_113_466 (protein)
# chain: DPEERAEEAALYRDIILEGAELLLRKAKKGMLTPDRTRVMLGGIVHAAEVAYELDPSVAPDIERVIEKLEEVRELVKDKNPEVAAEIEKAIEELKAILER
# B16: usp_38_diff_out_22_74_485 (protein)
# chain: SAEEEANAALRAEIDAKVADWNKYREEAERRIEEAIAAGRYREARRLLAELDDKTTDLIIWLNKQALANGAIHDYALAKAEEIRKKTTEVVERAEARLAA
# B17: usp_38_diff_out_2_113_468 (protein)
# chain: DPEQKKEEAQLYKDIILEGADKLLELAKKGMLTPDRTKVMLGGIVHAAREAYELDPSVKPVIEEVIEKLEEIKELVKDKNPEIAKEIEEAIEELKKILEE
# B18: usp_38_diff_out_24_27_499 (protein)
# chain: EEEKQKLLKELLKKFEEILKLSEKAVGADLATRIKLSSEIDEKLEEARKLAKELGDEEIEELVTKVEIAANIVLSGSEEAEEALKEIKKLVEELKKKIEE
# B19: usp_38_diff_out_22_74_487 (protein)
# chain: SAAEKAQEEAKKKLEELLKEFNEELEKYLKEAKKAIEAGNLKEARRILGEFTSKFAELSSKIAKAAWEAELPLDEIQKIMTDLTKKAAEAVKEMEEAIKA
# B20: usp_38_diff_out_22_164_479 (protein)
# chain: SEEEILEKLKEEIEKLAEETKKKLEELAKKAKENPEKKEEYLKQMRMLVIQTQQKMGDLIDEAAKKYNLSEETVEELRSHRTVQSLKVLNYLDELEKELE
# B21: usp_38_diff_out_2_113_463 (protein)
# chain: SEEERRERAEDLARIILEGSEYLLEKAKRGTLSGETMITMIGGIVHAAEEAFRLDPSVAPVIKRAIEKLKEIAELYKDKNPEVYEAIKEAIERLEKLLAE
# B22: usp_38_diff_out_22_74_483 (protein)
# chain: SAEEAETEALKKEIDEKVKKTKEELDRLRAEAKAAIAAGRYREARRLLAEMDDLVTDTVIWLNKVALAHGAVHDYALAKANEIREYATKINAELEALLEA
# B23: usp_38_diff_out_24_27_501 (protein)
# chain: SAEHEKKLEKAKELLKKILELAEKAQTGDIATRIKASSEIDELFEELKKIAEEENNEELLKLLTELKTKVYAVLSGHPNAEEHLKEAKKLAEKFLEELKK
# B24: usp_38_diff_out_24_27_495 (protein)
# chain: EEEKKKLLEKLIEKFEKILELAKKAVGADLATRIKLSSEIDELLEEARKLAKELGIPEVEKLVTQVAIQASIVLSGSEEMEEAIKEIEKIIEELKKLLKE
# B25: usp_38_diff_out_23_30_488 (protein)
# chain: SPLEEAKKRLREAAEKARKEATEIKKKAEELKKKAENEYLKALANQVIDAANDFIEDLDIWLSRIDEYDEARLLRLTEYVEASLAHLKQLYEDLLKEFKK
# B26: usp_38_diff_out_2_113_470 (protein)
# chain: DPEERKKEAELYKKIILEGAEQLLRLAKKGRLTPDRTRVMLGGIVEAARRAYELDPSVKPVIEEVIKKLEEVEKLVKDKNPEVAAAIKEAIKELKKILKE
# B27: usp_38_diff_out_24_27_504 (protein)
# chain: SEEHEKKLEELKKLLEEILKLLEESKTGDISVRIKASSEIDELFKEIEKILKELGNEEGLKLLKEFKTQAYAVLSRSPDWEEHLKKAKELAKKILELVEK
# B28: usp_38_diff_out_20_123_457 (protein)
# chain: MEKLKAEAEALLKRAEALLENAKQILKFVKAGVLSEEQVEEHIEMIEEHIKYLEEELKKLKAAAPELKELLEKVEKAIKETKKVREEIKKELEKRRKEKE
# B29: usp_38_diff_out_21_100_459 (protein)
# chain: MEEIKKEIKEELEKAEKALKEAIKLLKEGAKKEEILKKLDEALSHLVRAQYLAAKISFELAHKISEIIDIVQEAKKLLDTDKEKALELLEKALKELKELK
# B30: usp_38_diff_out_22_74_486 (protein)
# chain: SAEAEEVAKIKAEIDKLVAELNAYLEKAKEEAEKAIAAGRLREARRIRAEMDDKVTDAIITLNKIALANGAIHDYALAKAQEIRDKSTKVFEEIDARLAA
# B31: usp_38_diff_out_22_164_477 (protein)
# chain: MEEKIKKEVKEKIEKIAEETKKKIDELFAEAKANPEKKEEYIKKARMLLIESNKEIKEYIEKTVKENNLSEETKEELNSHATVQNLKVLNYLDEKIEELK
# B32: usp_38_diff_out_22_74_482 (protein)
# chain: SAEAEAVAATKAEIEKLTAETLKKLDELYKEAKKYIEAGDYKNARRKLAEMDDLVTETVIYLNKVALAEGAVHDLALAKANEIRKKATEINEELEKLLKE
# Target: T1, USP38, Q8NB14
# Assay: median log2 fold change of GCK-ALFA target abundance (FLAG IP / Myc IP barcode read proportion) (log2 ratio); each designed protein is fused to an ALFA-tag nanobody in HEK293 cells to bring the named protein to FLAG-tagged glucokinase (GCK); Myc marks an untargeted standard; higher = target protein stabilised (more abundant)
# Conditions: target protein: 3xFLAG-MCP-GCK-ALFA reporter; HEK293 landing pad (RPLP)
# Outline: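 Sequencing of reverse-transcribed, amplified circular RNA barcodes from anti-FLAG and anti-Myc immunoprecipitates provided the readout for an ALFA-nanobody-fused binder library recombined into HEK293 landing-pad cells. Those cells were induced with 2 μg mL^−1 doxycycline, transfected with a plasmid expressing a FLAG-tagged target and a Myc-tagged standard, and lysed after 48 h. Target abundance is the per-binder median log2 ratio of FLAG to Myc barcode read proportions. Only barcodes at a proportion of ≥10^−7 in both replicates and binders with ≥3 barcodes per replicate were kept, with a 10^−6 pseudocount added before the two replicates were pooled.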
binder,measurement,value
B1,median log2 fold change,0.548
B2,median log2 fold change,0.364
B3,median log2 fold change,-0.692
B4,median log2 fold change,0.276
B5,median log2 fold change,0.0135
B6,median log2 fold change,-0.00144
B7,median log2 fold change,0.0135
B8,median log2 fold change,0.0889
B9,median log2 fold change,-0.574
B10,median log2 fold change,0.427
B11,median log2 fold change,0.123
B12,median log2 fold change,0.187
B13,median log2 fold change,0.0294
B14,median log2 fold change,0.0141
B15,median log2 fold change,-0.156
B16,median log2 fold change,-0.0773
B17,median log2 fold change,0.211
B18,median log2 fold change,0.204
B19,median log2 fold change,-0.392
B20,median log2 fold change,0.177
B21,median log2 fold change,-0.229
B22,median log2 fold change,0.0676
B23,median log2 fold change,0.157
B24,median log2 fold change,0.368
B25,median log2 fold change,0.13
B26,median log2 fold change,0.141
B27,median log2 fold change,0.3
B28,median log2 fold change,0.24
B29,median log2 fold change,-0.0676
B30,median log2 fold change,-0.198
B31,median log2 fold change,0.309
B32,median log2 fold change,0.312
